The entries come from a sample that favours hits as a whole.
Tb PGK inh – T. brucei PGK inhibition | P07378 | PGK/GAPDH coupled, Kinase-Glo luminescence, 60 min | Potency, µM (series often up to 57.5 µM), without a hit: at the top dose activity change, negative = inhibition, most hits filed as inhibitors | 0.043% of 380,000 active | AID 602233; note: potency is the fitted concentration of half-maximal effect; nearly all actives have a fitted effect of over 60% in size
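Luminescent ATP detection (Kinase-Glo Plus) follows a 60-minute room-temperature incubation, with wells lacking PGK as controls. Buffer: 100 mM TEA (pH 7.6), 5 mM MgCl2, 0.01% Tween-20. Coupling enzyme GAPDH (100 nM final) supplies unstable 1,3-BPG in-well.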
Tb PFK block – T. brucei PFK enzyme inhibition; T. brucei PFK, ADP-Glo luminescence; 0.17% of 330,000 active; AID 485367; Potency, µM (top dose mostly 57.5 µM), for inactives: at the highest dose activity, negative = inhibition, actives largely listed as inhibitors; O15648;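 note: potency is the fitted concentration of half-maximal effect; 0% = uninhibited 1x PFK enzyme wells and -100% = no-enzyme wells; nearly all actives have a fitted effect of over 60% in size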
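ADP-Glo luminescence quantified ADP after 45 min at room temperature, with 1.25 nM T. brucei PFK, 0.1 mM ATP and 0.5 mM fructose-6-phosphate in pH 8.0 TEA buffer. qHTS titrations up to 57 µM; curves classified by quality.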
Pin1 inh – human Pin1 inhibition | Q13526 | Pin1 FP peptide displacement, HiFluor488, 10 min | Potency, µM (series often up to 115 µM), for inactives: top-dose activity, negative = inhibition, hits mostly inhibitors | 0.009% of 390,000 active; active = well fitted inhibition curve with a large enough effect in the polarisation, with a control signal flat, not every such curve was filed as active; inconclusive = small, poorly fitted or top-dose-only effect, or effect the other way, or a change in a side signal; inactive = no such curve, though single readings can be large or run the other way; the % refers to the polarisation; note: potency is the fitted concentration of half-maximal effect
Target sequence (Q13526 whole entry, looked up): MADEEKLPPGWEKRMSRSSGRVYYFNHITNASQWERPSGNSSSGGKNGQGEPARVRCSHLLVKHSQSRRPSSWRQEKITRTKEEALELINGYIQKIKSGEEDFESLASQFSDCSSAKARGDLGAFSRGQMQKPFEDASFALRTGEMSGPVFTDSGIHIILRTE
PI5P4K alpha inh – inhibitors of human PI5P4K alpha; PI5P4Kalpha enzyme, ADP-Glo luminescence, 60 min; hits give low values; max response, %; 1.2% of 330,000 active; active = max response of -50% or lower; inconclusive = between -30% and -50%; inactive = -30% or higher; note: value at the top dose of about 77 µM
Target sequence (P48426 whole entry, looked up): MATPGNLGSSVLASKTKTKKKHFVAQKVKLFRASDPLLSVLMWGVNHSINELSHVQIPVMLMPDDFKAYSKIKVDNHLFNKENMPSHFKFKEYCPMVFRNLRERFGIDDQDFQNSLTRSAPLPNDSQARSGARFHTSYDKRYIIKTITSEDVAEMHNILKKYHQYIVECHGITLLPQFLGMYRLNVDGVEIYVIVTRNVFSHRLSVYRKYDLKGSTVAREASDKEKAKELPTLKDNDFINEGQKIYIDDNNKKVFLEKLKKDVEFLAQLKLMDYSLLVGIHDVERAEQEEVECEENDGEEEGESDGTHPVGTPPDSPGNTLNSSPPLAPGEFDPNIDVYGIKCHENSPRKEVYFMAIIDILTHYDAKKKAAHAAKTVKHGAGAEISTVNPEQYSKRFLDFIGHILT
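Compounds were pin-transferred onto PI5P4Kalpha and substrate in HEPES pH 7.4 buffer with EGTA, CHAPS and 5% DMSO. ATP (5 microM final) started the reaction, which ran 60 minutes at room temperature before ADP-Glo detection.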
PI4K2A inh – inhibitors of human PI4K2A; Q9BTU6; purified PI4K2A, ADP-Glo luminescence, 1 h; hits give low values; activity change, negative = inhibition, % at 76.9 µM; 0.13% of 420,000 active; AID 1346378; in the data active = activity change below about -50%; inconclusive = mostly about -30% to -49%;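 note: -100% = wells without enzyme as full effect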
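ADP-Glo luminescence measured ADP generated by PI4K2A enzyme (4 ug/mL before mixing) with 1.2 mM PI substrate (pre-mix) and 300 microM ATP (pre-mix). Tris pH7.5 buffer with MgCl2, Triton X-100; 1 h reaction at ambient temperature.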
Numbers without * were called inactive; i = inactive; ? = inconclusive; / = no result shown; ! = repeats disagree. Unless noted, calls come from the whole dose curve; as a rule, active = well fitted curve in the direction sought with a large enough effect; inconclusive = small, poorly fitted or top-dose-only effect, or another doubt; inactive = no such curve, though single readings can be large; an effect the other way counts as inactive or inconclusive. Unless noted, % is set by controls: 0 for no effect and ±100 for the full control effect.

SMILES | Tb PGK inh | Tb PFK block | Pin1 inh | PI5P4K alpha inh | PI4K2A inh
Cc1cc(O)c(C(=O)/C=C/c2ccccc2)c(=O)o1 | -10% | 1% | ? | -50* | 5
Oc1ccc(-c2csc(Nc3ccccn3)n2)cc1O | -10% | -2% | -1% | ? | -7
Cc1sc2nc(SCC(=O)Nc3ccc(S(N)(=O)=O)cc3)[nH]c(=O)c2c1C | -6% | 2% | 26% | 4 | -2
CC(=O)Nc1ccc(NC(=S)NC(=O)/C=C/c2ccco2)cc1 | -3% | 0% | -18% | -64* | -20
O=[S+]1([O-])N=C(Oc2cccnc2)c2ccccc21 | / | / | 2% | / | /
Cc1cc(C)c(Nc2n[nH]c(=S)s2)cc1C | -9% | / | / | -90* | 1
Cc1ccc(N2C(=O)N3[C@H](c4ccc(F)cc4)[C@@H]4C(=O)N(C5CCCCC5)C(=O)[C@@H]4[C@]3(C)C2=O)cc1 | i | -1% | 7% | -65* | -5
COc1ccc(C2=CC(=O)C[C@H](c3ccc(OC)cc3)C2)cc1 | -5% | 25% | 0% | 4 | 0
N#Cc1c(NC(=O)/C=C/c2ccco2)sc2c1CCCC2 | -9% | -2% | 16% | -63* | -6
CN1CC(=O)NC1=N | / | / | / | / | 4
NC(=S)N/N=C/c1coc2ccc(Cl)cc2c1=O | -2% | 0% | 9% | -11 | 2
CS(=O)(=O)C1=NSC2=NC(=O)/C(=C\c3ccc(OS(=O)(=O)c4ccccc4)cc3)C(=N)N21 | -12% | 1% | 1% | -62* | -14
COc1ccc(N/C=C2/Sc3ccccc3NC2=O)cc1 | / | 2% | 16% | -55* | -1
CC(C)C[C@H](NC(=O)CNC(=O)[C@H](Cc1ccc(O)cc1)NC(=O)[C@H](CO)NC(=O)[C@H](Cc1c[nH]c2ccccc12)NC(=O)[C@H](Cc1cnc[nH]1)NC(=O)[C@@H]1CCC(=O)N1)C(=O)N[C@@H](CCCN=C(N)N)C(=O)N1CCC[C@H]1C(=O)NCC(N)=O (stereo in doubt) | / | / | / | / | -2
O=C(CS(=O)Cc1ccco1)NC/C=C\COc1cc(CN2CCCCC2)ccn1 (stereo not given) | / | / | / | / | -2
Cc1ccc(NC(=S)NC(=O)/C=C/c2ccco2)c(O)c1 | i | 7% | -4% | -54* | -1
CCOC(=O)C1CCN(c2ncc(-c3ccc4c(c3)OCCCO4)s2)CC1 | / | / | -2% | / | /
COc1cc(/C=C2/C(=N)N3C(=NC2=O)SN=C3S(C)(=O)=O)ccc1OS(=O)(=O)c1ccc(C)cc1 | -9% | -1% | 4% | -79* | -7
CCNc1cccc(S(=O)(=O)N2CCN(S(=O)(=O)c3ccc4c(c3)OCCO4)CC2)c1 | / | / | -2% | / | /
O=C1C(=O)C(Cl)=C(Cl)C(Cl)=C1Cl | / | / | / | -54* | -29
N=C1/C(=C\c2ccc(Br)o2)C(=O)N=C2SC(CC(=O)N3CCCCC3)=NN12 | -15% | -20% | -15% | -66* | -9
Cc1cccc(Nc2nc(N)c(C#N)c(CC#N)c2C#N)c1 | 16% | 10% | 48% | -54* | -5
O=C(NCc1ccccc1)c1ccc2c(c1)S(=O)(=O)c1cc(Cl)ccc1C2=O | -2% | -5% | 1% | 10 | -2
O=C1N/C(=N/O)S/C1=C/c1cccc([N+](=O)[O-])c1 | -1% | 0% | -11% | -23 | 1
COc1cccc(/C=C2\Oc3ccc(O)cc3C2=O)c1O | -30% | 0% | ? | -14 | -61*
SMILES | Tb PGK inh | Tb PFK block | Pin1 inh | PI5P4K alpha inh | PI4K2A inh
S=c1[nH]nc(-c2n[nH]c3c2CCC3)n1/N=C/C=C/c1ccco1 | -11% | -17% | ? | -52* | -3
CCc1ccc(CN2CCN(C(=O)c3ccco3)CC2)cc1 | 2% | -2% | -1% | 5 | 4
O=C(O)COc1ccc2c(c1)O/C(=C\c1ccco1)C2=O | 28µM* | 1% | ? | ? | -22
Oc1[nH]c2ccccc2c1N=NC(=S)N1CCOCC1 | i | -6% | 8% | -28 | -3
O=C(O)c1cc(-c2ccc(/C=C3\NC(=O)N(c4ccccc4)C3=O)o2)ccc1Cl | -25% | -3% | ? | ? | -6
Cc1cc(-c2csc(N)n2)c(C)n1CCc1ccccc1 | -5% | -2% | ? | ? | ?
CC(C)(C)C(=O)CSc1nnc(SCc2cccc3ccccc23)s1 | / | / | / | / | -3
COc1ccc(NS(=O)(=O)c2ccc3c(c2)[C@H]2C=CC[C@H]2[C@@H](c2ccc(C(=O)O)cc2)N3)cc1 | 28µM*! | -7% | / | -65* | -10
O=C1NC(=Nc2ccccc2)S/C1=C\c1cccnc1 | i | 2% | 12% | ? | 0
Nc1c(N2CCCC2)cc(Cl)c2nonc12 | -21% | -4% | ? | / | -66*
CC(C)c1ccc(/C=c2\sc3n(c2=O)C(N)=C(C#N)C(c2ccc(C(C)C)cc2)C=3C(N)=O)cc1 (stereo not given) | 2% | / | 13% | ? | 1
COc1ccc(C=O)cc1COc1ccc(NC(C)=O)cc1 | / | / | 2% | / | /
CN(C)CCNS(=O)(=O)c1ccc2c3c(cccc13)C(=O)N2 | -2% | -5% | 0% | -1 | -3
CCOc1cccc(CNn2cnnc2)c1OCc1ccccc1Cl | -1% | 4% | -6% | 2 | 11
O=C(NC1CCCCC1)C(c1ccccc1)n1c(=O)c(-c2ccco2)nc2ccccc21 (stereo not given) | / | / | / | -80* | -18
CC(C)c1ccc(/C=C/c2[nH]c(=O)[nH]c(=O)c2[N+](=O)[O-])cc1 | -11% | 0% | -3% | -57* | -11
O=S1(=O)c2c(cccc2N2CCC[C@@H]2CO)O[C@@H]2CCN1C2 | / | / | / | / | 0
NS(=O)(=O)c1ccc(N=Nc2ccc(O)c3ncccc23)cc1 | -21% | -20% | ? | -79* | ?
CN(C)c1ccc(C=c2c3ccccc3n3c2cc(-c2ccc(Cl)cc2)[n+]3C)cc1 | -13% | / | ? | -57* | -22
COc1ccc(C2=CC3=C(Br)C(=O)C(C)(O)C(=O)C3=CO2)cc1 (stereo not given) | 20µM* | -12% | ? | -83* | ?
O=C(Nc1nc2ccccc2[nH]1)c1ccc(F)cc1 | -4% | -10% | -1% | / | -28
O=C1C(=O)N(Cc2ccco2)C(c2cccs2)/C1=C(\O)c1cccc([N+](=O)[O-])c1 (stereo not given) | i | ? | 1% | -79* | -2
Cc1ccc(N2C(=O)N3[C@H](c4ccc(Cl)cc4)[C@@H]4C(=O)N(C5CCCCC5)C(=O)[C@@H]4[C@]3(Cc3ccccc3)C2=O)cc1 | 2% | 2% | 17% | -23 | 1
COc1ccc(OC)c(/C=C2\SC(=S)N(NS(=O)(=O)c3ccc(C)cc3)C2=O)c1 | -11% | 3% | 22% | -67* | -4
CC(=O)c1ccc2c(c1)C1C=CCC1C(c1ccc(S(=O)(=O)N3CCOCC3)cc1)N2 (stereo not given) | -5% | 0% | ? | -65* | -20
